Results published in PubChem BioAssay.
The source made the active and inactive calls. Unless noted, no rule for the calls is given here.

What was measured:
[1] = compound effects on lung adenocarcinoma cell viability – A549, calcein-AM fluorescence, 48 h, basal, profiling panel (AID 1162); details: higher = more signal; also: test concentration not given here
[2] = compound effects on differentiated 3T3-L1 adipocyte viability – cell-based, 3T3-L1 adipocytes, calcein-AM fluorescence, 48 h, basal, profiling panel (AID 1163); details: 3T3-L1 adipocytes viability, higher = more signal; also: test concentration not given here
[3] = compound effects on hepatocellular carcinoma cell viability – HepG2, calcein-AM fluorescence, 48 h, basal, profiling panel (AID 1164); details: higher = more signal; also: test concentration not given here
[4] = compound effects on multiple myeloma cell viability – MM1S, calcein-AM fluorescence, 48 h, basal, profiling panel (AID 1165); details: higher = more signal;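 also: viability of MM1S multiple myeloma cells under basal unstimulated conditions; test concentration not given here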
[5] = calcein-AM signal in unstimulated myeloma cells – cell-based, calcein-AM fluorescence, 48 h, PK04 Diversity Set, profiling panel (AID 1166); details: RPMI8226 myeloma viability, higher = more signal;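 also: cells grown under basal conditions without added stimulus; test concentration not given here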
[6] = JC-1 mitochondrial signal, unstimulated HepG2 cells – cell-based, JC-1 fluorescence, 24 h, 100 nL compound, profiling panel (AID 1167); details: HepG2 mitochondrial potential, higher = more signal; also: test concentration not given here
[7] = JC-1 mitochondrial signal, unstimulated adipocytes – cell-based, JC-1 fluorescence, 3T3-L1 adipocytes, 24 h, 100 nL compound, profiling panel (AID 1168); details: JC-1 mitochondrial fluorescence, higher = more signal, called active from +8 up or from −8 down; also: test concentration not given here
[8] = JC-1 mitochondrial signal, unstimulated myeloma cells – cell-based, JC-1 fluorescence, RPMI8226, 24 h, 100 nL compound, profiling panel (AID 1169); details: JC-1 mitochondrial potential fluorescence, higher = more signal; also: test concentration not given here
[9] = JC-1 mitochondrial signal, unstimulated MM1S myeloma – cell-based, JC-1 fluorescence, 24 h, 100 nL compound, profiling panel (AID 1170); details: MM1S mitochondrial potential, higher = more signal; also: test concentration not given here
[10] = resazurin metabolic signal in A549 cells – cell-based, resazurin fluorescence, 24 h, PK04 Diversity Set, profiling panel (AID 1171); details: A549 viability, higher = more signal, called active from +8 up or from −8 down; also: test concentration not given here
[11] = resazurin metabolic signal in HepG2 cells – cell-based, resazurin fluorescence, 24 h, PK04 Diversity Set, profiling panel (AID 1172); details: HepG2 viability, higher = more signal; also: test concentration not given here
[12] = budding yeast growth changes without added modifier – OD600, strain BY4716, 24 h, basal condition, primary screen (AID 1173); details: S. cerevisiae BY4716 growth, OD600, 24 h; higher = more signal, called active from +8 up or from −8 down
[13] = viability profiling in MM1S myeloma cells – cell-based, resazurin fluorescence, basal, 24 h, PK04 Diversity Set, profiling panel (AID 1174); details: higher = more signal, called active from +8 up or from −8 down; also: test concentration not given here
[14] = molecular target: Dihydroorotate dehydrogenase (quinone), mitochondrial (Plasmodium falciparum (isolate 3D7)) (UniProt Q08210); test: inhibition of P. falciparum DHODH – biochemical, C-terminal His tag, absorbance 600 nm, primary screen (AID 1175); details: PfDHODH enzyme, DCIP absorbance 600 nm; higher = more signal, called active from +8 up or from −8 down;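 also: recombinant parasite enzyme with a five histidine tag at its C terminus; test concentration not given here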
[15] = inhibition of PAO1 biofilm formation – strain PAO1, LB-PBS medium, absorbance 600 nm, primary screen (AID 1176); also: test concentration not given here; details: P. aeruginosa PAO1 growth/biofilm, A600, 12 h; higher = more signal
[16] = growth modulation of vineyard yeast isolate – strain RM11-1a, OD600, basal, 24 h, primary screen (AID 1177);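 also: cultures grown under basal conditions with no added stressor; test concentration not given here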; details: S. cerevisiae RM11-1a growth, OD600, 24 h; higher = more signal, called active from +8 up or from −8 down
[17] = growth of efflux-deficient E. coli DRC39 – strain DRC39, OD650, 24 h, E. coli filamentation inducers, primary screen (AID 1178);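 also: growth measured as culture turbidity by optical density at 650 nm; test concentration not given here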; details: E. coli DRC39 acrAB, higher = more signal, called active from +8 up or from −8 down
[18] = growth of efflux-deficient E. coli DRC39 – strain DRC39, OD650, 48 h, E. coli filamentation inducers, primary screen (AID 1179);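 also: screen aims at cell division blockers that make cells filament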; details: E. coli DRC39 delta-acrAB growth, higher = more signal, called active from +8 up or from −8 down
[19] = viability profiling in RPMI8226 myeloma cells – cell-based, resazurin fluorescence, basal, 24 h, PK04 Diversity Set, profiling panel (AID 1180); details: higher = more signal;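 also: RPMI8826 multiple myeloma cell line at 5000 cells per well; test concentration not given here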
[20] = molecular target: E3 ubiquitin-protein ligase XIAP (Homo sapiens) (UniProt P98170); test: small molecules binding XIAP protein – biophysical, small-molecule microarray, fluorescence 635 nm, primary screen (AID 1181); details: higher = more signal;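 also: score merges 667 nm emission and signal to noise over triplicate slides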
Sequence of E3 ubiquitin-protein ligase XIAP (Homo sapiens) (P98170 whole entry, looked up): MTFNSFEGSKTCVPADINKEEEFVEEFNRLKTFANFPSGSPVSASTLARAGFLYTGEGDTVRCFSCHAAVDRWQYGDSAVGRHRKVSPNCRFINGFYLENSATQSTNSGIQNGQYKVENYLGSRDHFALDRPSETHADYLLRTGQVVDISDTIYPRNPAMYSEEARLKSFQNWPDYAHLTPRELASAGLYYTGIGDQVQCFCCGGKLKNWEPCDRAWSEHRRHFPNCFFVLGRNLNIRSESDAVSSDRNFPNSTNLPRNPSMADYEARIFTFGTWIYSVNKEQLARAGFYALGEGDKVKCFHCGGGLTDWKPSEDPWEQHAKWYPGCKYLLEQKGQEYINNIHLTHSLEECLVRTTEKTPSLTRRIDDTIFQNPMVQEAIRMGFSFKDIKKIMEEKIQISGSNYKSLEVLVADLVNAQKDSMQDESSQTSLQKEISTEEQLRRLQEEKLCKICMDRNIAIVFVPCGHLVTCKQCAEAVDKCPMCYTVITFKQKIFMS

Sequence of Dihydroorotate dehydrogenase (quinone), mitochondrial (Plasmodium falciparum (isolate 3D7)) (Q08210 whole entry, looked up): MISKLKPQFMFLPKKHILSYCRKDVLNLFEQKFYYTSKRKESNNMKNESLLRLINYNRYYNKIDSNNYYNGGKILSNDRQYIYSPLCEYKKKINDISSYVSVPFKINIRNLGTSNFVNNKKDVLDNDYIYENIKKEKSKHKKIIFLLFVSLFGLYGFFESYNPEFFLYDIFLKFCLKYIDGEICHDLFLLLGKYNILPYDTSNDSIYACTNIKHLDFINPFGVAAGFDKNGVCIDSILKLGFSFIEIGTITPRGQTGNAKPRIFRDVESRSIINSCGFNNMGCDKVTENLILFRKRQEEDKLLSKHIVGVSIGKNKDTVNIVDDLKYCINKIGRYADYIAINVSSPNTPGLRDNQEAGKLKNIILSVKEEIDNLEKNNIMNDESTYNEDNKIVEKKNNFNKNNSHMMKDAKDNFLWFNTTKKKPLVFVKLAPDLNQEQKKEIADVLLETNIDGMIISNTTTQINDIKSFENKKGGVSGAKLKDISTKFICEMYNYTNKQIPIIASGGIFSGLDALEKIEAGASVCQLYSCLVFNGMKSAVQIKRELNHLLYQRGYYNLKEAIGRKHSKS

SMILES | z-score [1] | z-score [2] | z-score [3] | z-score [4] | z-score [5] | z-score [6] | z-score [7] | z-score [8] | z-score [9] | z-score [10] | z-score [11] | z-score [12] | z-score [13] | composite z-score [14] | z-score [15] | z-score [16] | z-score [17] | z-score [18] | z-score [19] | composite z-score [20]
COc1ccc(-c2nc(-c3ccccc3)c3c(c2C)CO[Si]3(C(C)C)C(C)C)cn1 | -0.0364 | -0.628 | -0.292 | -1.03 | -3.63 | -0.922 | -1.72 (inactive) | -0.443 | -0.294 | 1.95 (inactive) | 0.539 | 0.232 (inactive) | 0.151 (inactive) | 0.366 (inactive) | 1.35 (inactive) | -0.278 (inactive) | -0.512 (inactive) | -0.329 (inactive) | -0.82 | -0.0943
CC1=C[C@@]2(CO)C(=O)[C@]3(CO3)[C@@H]1[C@H]1[C@]2(C)C=C(CO)C(=O)[C@]12CO2 | 0.23 | 0.263 | -0.164 | -3.33 | -0.753 | -0.38 | -0.311 (inactive) | 0.249 | -2.11 | 0.474 (inactive) | 0.693 | -2.6 (inactive) | -0.54 (inactive) | -2.12 (inactive) | -0.614 (inactive) | -0.813 (inactive) | 0.477 (inactive) | 0.655 (inactive) | 0.483 | -0.227
COCCOC(=O)N1C(=O)[C@@]2(c3cc(C#CCC(C(=O)OC)C(=O)OC)ccc31)[C@H](C(=O)N1CCc3cc(OC)c(OC)cc3C1)[C@H]1C(=O)O[C@H](c3ccccc3)[C@H](c3ccccc3)N1[C@@H]2c1ccc(OCCO)cc1 | 0.206 | 0.105 | 1.42 | -0.219 | 0.0896 | -0.781 | 0.512 (inactive) | -0.637 | -1.28 | -0.225 (inactive) | -0.679 | 1.63 (inactive) | -0.348 (inactive) | -1.34 (inactive) | 2.39 (inactive) | 2.8 (inactive) | -0.132 (inactive) | 0.325 (inactive) | 0.847 | -0.332
O=C(CS)NCCCCCCNC(=O)[C@H]1C[C@H]2C(=O)N[C@@H](Cc3ccccc3)C(=O)N2[C@H]1c1ccc(O)cc1 | 0.215 | 0.0724 | -0.521 | -1.51 | 0.388 | -1.57 | -1.09 (inactive) | -0.254 | 0.046 | 1.26 (inactive) | 0.504 | 0.588 (inactive) | -0.619 (inactive) | -0.0269 (inactive) | 0.836 (inactive) | 0.252 (inactive) | 0.0577 (inactive) | -0.983 (inactive) | 0.158 | -0.166
COC(=O)Cn1c(C(=O)N(C)C)cc2c1C[C@H]1CN(C(=O)c3ccccc3)[C@@](Cc3ccc(F)cc3)(C(=O)OC)[C@@H]21 | -0.0599 | -1.23 | 0.0845 | -1.38 | -1.58 | 0.0394 | -0.53 (inactive) | 0.446 | -0.148 | -0.421 (inactive) | -0.836 | 2.15 (inactive) | -0.702 (inactive) | 0.289 (inactive) | 0.743 (inactive) | 1.34 (inactive) | -0.61 (inactive) | -0.582 (inactive) | -0.795 | -0.13
C=CC[C@]1(C(=O)O)COC(c2ccc(OCCCO)cc2)=N1 | 0.083 | -0.206 | -0.148 | -0.0046 | -0.571 | 0.0919 | 0.224 (inactive) | -0.0187 | -0.116 | -0.408 (inactive) | 0.264 | 0.32 (inactive) | 0.546 (inactive) | 0.146 (inactive) | 0.37 (inactive) | -0.643 (inactive) | -0.353 (inactive) | -0.201 (inactive) | -0.1 | 0.1
C=CCC(OC(C)=O)[C@@H]1[C@@H](N(Cc2ccc(-c3ccccc3)cc2)C(=O)Cc2ccc(F)cc2)c2cc(OCCCO)ccc2N1C(=O)Cc1ccc(OC)cc1 (stereo not given in full) | 0.178 | 0.0992 | 0.833 | 0.399 | -0.279 | 1.69 | -1.02 (inactive) | -0.112 | -0.362 | 0.084 (inactive) | -0.939 | 0.637 (inactive) | 0.0774 (inactive) | -0.433 (inactive) | -0.431 (inactive) | 0.313 (inactive) | -0.455 (inactive) | -0.14 (inactive) | -0.103 | 0.0757
